From PubChem BioAssay (NCI)
About 79,000 compounds went through this panel and 15% of them were active in at least one assay; those are over-represented in the sample as a whole. Calls of active or inactive are those of the source. No stated cut-off is given here; in the data, active means growth inhibition above about 70%; inactive means the rest.

experiment: NCI Yeast Anticancer Drug Screen. Data for the mec2-1 strain (AID 157); details: S. cerevisiae mec2-1 strain, at 3.7 µM, active compounds read high
How it was run: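 Test agents were screened against the mec2-1 yeast strain, with defined DNA repair or cell cycle alteration. Growth was scored as inhibition against vehicle-only controls.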

Compound | growth inhibition
COc1ccc(/C=C2\CCc3ccccc3C2=O)cc1OC | -8% (inactive)
O=Cc1ccccc1B(O)O | 25% (inactive)
CC(=O)CC[N+](C)(C)C | -3% (inactive)
O=C(O)[C@H]1[C@@H](C2CCCCC2)O[C@@H](C2CCCCC2)O[C@H]1C(F)(F)F | -2% (inactive)
CN(NC(=O)/C(=C/C=C/c1ccccc1)NC(=O)c1ccccc1)C1=C(Cl)C(=O)[N+](c2ccccc2)=CC1 | 6% (inactive)
CCCCOc1ccc(Nc2c3ccccc3nc3ccccc23)cc1 | -37% (inactive)
N#C/C(=C1C=C/C(=N\O)C(Cl)=C\1)c1ccccc1 | 0% (inactive)
COc1ccc(C(=O)OCCc2ccccc2)cc1 | -4% (inactive)
Cc1c2ccncc2c(C)c2c1oc1ccccc12 | 13% (inactive)
CCCC#CCOC(=O)c1cc([N+](=O)[O-])cc([N+](=O)[O-])c1 | 33% (inactive)
Nc1nc(Nc2ccccc2)nc(Nc2ccccc2)n1 | 1% (inactive)
COc1ccc(/C=C2\S/C(=N/Nc3nc(-c4ccccc4)cs3)NC2=O)cc1OC | 88% (active)
CC(O)CN1C(=O)c2cccc3cc([N+](=O)[O-])cc(c23)C1=O (stereo not drawn) | -11% (inactive)
Cn1c(COc2ccc(/C=N/NC(=O)CCC(=O)N/N=C/c3ccc(OCc4c[n+]5ccccc5n4C)cc3)cc2)c[n+]2ccccc12 | 0% (inactive)
COC1=C(N=[N+]=[N-])C(=O)c2ncccc2C1=O | 38% (inactive)
CCN(CC)c1ccc(N=Nc2cc(S(=O)(=O)O)ccc2O)c(O)c1 | -7% (inactive)
O=C1C(C(O)(C(F)(F)F)C(F)(F)F)CCC1C(O)(C(F)(F)F)C(F)(F)F (stereo not drawn) | 8% (inactive)
CN(C)CCNC(=O)c1cccc2nc3c(ccc4ccccc43)nc12 | 2% (inactive)
O=S(=O)(CCC[C@H]1[C@@H](CCOCc2ccccc2)C2CCCN1O2)c1ccccc1 (stereo partly drawn) | 4% (inactive)
CCC(C)/C(C)=N/NC(N)=O (stereo not drawn) | 2% (inactive)
Nc1c([N+](=O)[O-])cc2c3c(cccc13)CC2 | 14% (inactive)
CC1=Cc2ccc(C)cc2C(=O)C1=O | 21% (inactive)
C=Cc1c(C)c(O)cc2c1-c1ccc(O)c(C)c1CC2 | -8% (inactive)
NCC(O)CSCc1ccc(Cl)cc1 (stereo not drawn) | -2% (inactive)
C[n+]1c(-c2ccc(NC(=O)c3ccc(C(=O)Nc4ccc(-c5cn6ccccc6[n+]5C)cc4)cc3)cc2)cn2ccccc21 | 9% (inactive)
CNC(=O)OCc1c(COC(=O)NC)c(C)n(-c2ccc(Cl)c(Cl)c2)c1C | -22% (inactive)
[O-]c1c2cc(-[n+]3c(-c4ccccc4)cc(-c4ccccc4)cc3-c3ccccc3)cc1COCCOCCOCCOCCOC2 | -4% (inactive)
C[Si](C)(C)Cc1ccccc1C(=O)O | 4% (inactive)
